This is an account of results in PubChem BioAssay (NCATS).

Records with an inconclusive call do not appear. Calls of active or inactive are those of the source. Unless noted, calls follow the shape of the dose curve; as a rule, active = well fitted curve in either direction with a large enough effect (not every such curve was filed as active); inconclusive = small, poorly fitted or top-dose-only effect, or another doubt; inactive = flat fitted curve, though single readings scatter.

In experiment [1] the target is Lysosomal acid glucosylceramidase (Homo sapiens) (UniProt P04062). The experiment is described as follows: Glucocerebrosidase-p2 (AID 348; in the data active = potency below about 10 µM; also: potency is read from the fitted curve at half-maximal effect). The following applies: purified GBA, blue fluorogenic substrate, 40 min. In a few lines:
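Compounds titrated from 0.6 nM upwards against 0.2 nM enzyme in pH 5.9 citric acid/KH2PO4, taurocholate, tween-20; blue fluorogenic substrate 80 uM, 40 min room temperature, stopped and read Ex 365/Em 440 for AC50.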

Experiment [2] can be described thus: AP1 Signaling Pathway (AID 357). Also: % is scaled to controls: 0 for no effect and ±100 for the full control effect. The following applies: ME-180 AP-1-bla reporter, EGF-induced, beta-lactamase ratio, 5 h; at 7.69 µM (top of the series) unless noted. In a few lines: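 Cells are seeded overnight, exposed to compound titrations and an EC50 level of EGF for 5 hours at 37 °C, then loaded with CCF4 dye for 2.5 hours. Beta-lactamase activity under the AP-1 element is read as a blue/green ratio.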

Experiment [3] can be described thus: NFAT Signaling Pathway (AID 444).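 Also: carbachol stimulus at about its EC50 of 1 µM final; % is scaled to controls: 0 for no effect and ±100 for the full control effect.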 The following applies: Jurkat NFAT-bla M1, carbachol, beta-lactamase ratio, 5 h; at 7.69 µM (top of the series) unless noted. The gist of the method:
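Read-out: CCF4 FRET ratio (460 nm/530 nm) after 1 h RT dye loading, used for %activity and AC50 from titration series. Cells: Jurkat NFAT-β-lactamase/M1 line, treated with compound plus 1 uM carbachol for 5 h, 37 °C.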

Experiment [4] is described as follows: Stat Signaling Pathway (AID 446).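 Also: ME-180 cervical cancer cells given 40 pM IL-6 alongside compound; SIE-controlled beta-lactamase reporter measured as 460/530 nm FRET emission ratio; % is scaled to controls: 0 for no effect and ±100 for the full control effect.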 The following applies: ME-180 (cervical carcinoma) SIE beta-lactamase reporter, IL-6 stimulated, 5 h; at 7.69 µM (top of the series) unless noted. In a few lines:
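ME-180 cells carrying a SIE-driven beta-lactamase reporter are stimulated with 40 pM IL-6 for 5 h at 37C in the presence of compound. The 460/530 nm FRET substrate ratio is read after 2.5 h at RT. Data are normalised to 300 pM IL-6 and to 125 nM JAK inhibitor controls.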

For experiment [5], the target named is Glucocorticoid receptor (Homo sapiens) (UniProt P04150). The experiment in a line: GR-EFC Redistribution (AID 451; calls by dose curve; also: potency is read from the fitted curve at half-maximal effect). The following applies: CHO-K1 GR-EFC translocation, beta-gal luminescence, 2 h. In a few lines: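 Translocation of GR-ED fusion to nuclear EA restores b-gal, read by luminescence after 1 h room-temperature detection. Engineered CHO-K1 biosensor cells, 1,000/well, exposed 2 h at 37 C to titrations up to 46 uM final.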

In experiment [6] the target is Mitogen-activated protein kinase 10 (Mus musculus) (UniProt Q61831). The experiment in a line: JNK3 AlphaScreen Assay (AID 530).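 Also: kinase came from lysate of stimulated human HepG2 cells; signal reports phosphorylation of biotinylated GST-cJun 1-79 at Ser73 with 10 µM ATP; % is scaled to controls: 0 for no effect and ±100 for the full control effect.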 The following applies: JNK3 lysate, c-Jun phosphorylation; series mostly up to 57.1 µM. The gist of the method:
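Compound titrations were preincubated 15 minutes at room temperature with substrate, antibody and pre-activated JNK3-containing HepG2 lysate. Reactions were started with 10 uM ATP and stopped with EDTA-containing bead buffer for AlphaScreen detection.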

For experiment [7], the target named is 3',5'-cyclic-AMP phosphodiesterase 4B (Homo sapiens) (UniProt Q07343). The experiment in a line: qHTS Assay for Inhibitors of PDE-IV (AID 607; active = well fitted activation curve with a large enough effect in the main read-out, with a control signal flat, not every such curve was filed as active; also: % of control where 0% means no effect). The following applies: HEK293 ACTOne CNG channel cells, membrane potential fluorescence; series mostly up to 22.9 µM. The gist of the method:
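HEK293 ACTOne cells with CNG channel (1000/well), endogenous PDE4; membrane potential dye, compounds up to 22.9 uM final. Fluorescence Ex 535/Em 590; RO 20-1724 (100 uM final) as reference.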

Experiment [8] in a line: qHTS Assay for Lipid Storage Modulators (AID 1519; calls by dose curve). The following applies: Drosophila S3 cells, BODIPY lipid droplet/cell ratio, laser cytometry, cells loaded with oleic acid; for activity change, negative = inhibition: at 57.5 µM (top of the series). The gist of the method: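 Cells seeded at 5,000 per well were treated with compounds over a concentration series and loaded with oleic acid (400 uM, as added). Lipid droplet fluorescence (488 nm excitation, 500-530 nm channel) was read by laser-scanning cytometry and normalized to 20 uM Triacsin C.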
(In general: qHTS replaces the single test concentration by a dilution series.)

Experiment [9] in a line: Primary qHTS for small molecule stabilizers of the endoplasmic reticulum resident proteome: Secreted ER Calcium Modulated Protein (SERCaMP) assay (AID 1508630; active = well fitted curve in the direction sought with a large enough effect; an effect the other way counts as inactive or inconclusive; also: % is scaled to controls: 0 for no effect and ±100 for the full control effect). The following applies: SH-SY5Y GLuc-SERCaMP (Gaussia luciferase released on ER calcium loss) secretion, thapsigargin, luminescence; series mostly up to 38.4 µM. The gist of the method:
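GLuc-SERCaMP-expressing SH-SY5Y cells, pretreated 16 h with compound, are challenged with thapsigargin to empty ER calcium stores; after 4 h, coelenterazine is added directly to the medium and luminescence is imaged.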

For experiment [10], the target named is Glucocorticoid receptor (Homo sapiens) (UniProt P04150). The experiment in a line: GR-GFP Redistribution (AID 450;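 active = compounds whose dose series gives a full or clear partial fitted curve of increased nuclear translocation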; also: potency is read from the fitted curve at half-maximal effect). The following applies: U2OS GR-GFP nuclear translocation, laser cytometry, 2 h.
In experiment [11] the target is Cytochrome P450 3A4 (Homo sapiens) (UniProt P08684). The experiment in a line: qHTS Assay for Activators of Cytochrome P450 3A4 (AID 885; active = well fitted curve in the direction sought with a large enough effect; an effect the other way counts as inactive or inconclusive; also: nearly all actives have a fitted effect of over 65% in size). The following applies: recombinant CYP3A4, Luciferin-PPXE luminescence, 60 min; series mostly up to 57.1 µM. In a few lines: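 Human CYP3A4 (20 nM) with Luciferin-PPXE at 25 uM (its KM) in 200 mM KPO4; 10 min compound preincubation, then NADPH regeneration and 60 min reaction at RT. Luciferin read by luminescence; normalized to 57 uM ketoconazole full inhibition.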

The mark [12] stands for this setting: measured here: cell count channel max response.
The mark [13] stands for this setting: measured here: lipid channel max response.

3',5'-cyclic-AMP phosphodiesterase 4B (Homo sapiens), sequence (Q07343 whole entry, looked up): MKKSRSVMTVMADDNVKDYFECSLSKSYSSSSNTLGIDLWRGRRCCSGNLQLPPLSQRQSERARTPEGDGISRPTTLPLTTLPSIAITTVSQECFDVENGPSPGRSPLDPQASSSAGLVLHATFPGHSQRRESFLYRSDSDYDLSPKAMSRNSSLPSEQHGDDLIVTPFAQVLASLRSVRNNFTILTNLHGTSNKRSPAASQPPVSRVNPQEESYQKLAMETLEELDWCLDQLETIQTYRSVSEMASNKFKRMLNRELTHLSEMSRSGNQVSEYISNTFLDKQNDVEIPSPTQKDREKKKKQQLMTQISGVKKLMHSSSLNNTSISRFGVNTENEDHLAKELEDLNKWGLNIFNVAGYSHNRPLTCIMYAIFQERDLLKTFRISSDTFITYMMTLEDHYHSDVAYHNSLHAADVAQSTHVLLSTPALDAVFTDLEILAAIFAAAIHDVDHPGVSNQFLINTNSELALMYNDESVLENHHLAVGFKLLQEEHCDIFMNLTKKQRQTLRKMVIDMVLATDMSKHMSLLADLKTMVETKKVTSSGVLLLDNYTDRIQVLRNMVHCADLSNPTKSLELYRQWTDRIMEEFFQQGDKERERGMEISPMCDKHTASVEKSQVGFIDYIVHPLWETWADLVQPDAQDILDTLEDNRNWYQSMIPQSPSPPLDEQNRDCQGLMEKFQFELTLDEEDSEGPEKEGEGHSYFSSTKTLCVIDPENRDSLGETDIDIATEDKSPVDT
Lysosomal acid glucosylceramidase (Homo sapiens), sequence (P04062 whole entry, looked up): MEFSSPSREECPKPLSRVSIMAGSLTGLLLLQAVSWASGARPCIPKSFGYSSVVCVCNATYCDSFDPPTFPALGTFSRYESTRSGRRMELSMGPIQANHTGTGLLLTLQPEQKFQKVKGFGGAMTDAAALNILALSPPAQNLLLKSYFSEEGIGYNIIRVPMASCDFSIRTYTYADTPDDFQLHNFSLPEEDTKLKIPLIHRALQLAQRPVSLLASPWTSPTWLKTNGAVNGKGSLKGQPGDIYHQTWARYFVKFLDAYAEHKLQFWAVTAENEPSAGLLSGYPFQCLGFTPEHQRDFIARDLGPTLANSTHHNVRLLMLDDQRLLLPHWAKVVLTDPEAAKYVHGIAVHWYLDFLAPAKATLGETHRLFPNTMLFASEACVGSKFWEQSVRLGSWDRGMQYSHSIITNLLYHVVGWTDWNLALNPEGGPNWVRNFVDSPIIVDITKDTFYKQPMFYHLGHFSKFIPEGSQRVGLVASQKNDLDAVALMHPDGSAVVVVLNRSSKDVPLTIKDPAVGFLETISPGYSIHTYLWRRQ
Glucocorticoid receptor (Homo sapiens), sequence (P04150 whole entry, looked up, the tested form may be a part): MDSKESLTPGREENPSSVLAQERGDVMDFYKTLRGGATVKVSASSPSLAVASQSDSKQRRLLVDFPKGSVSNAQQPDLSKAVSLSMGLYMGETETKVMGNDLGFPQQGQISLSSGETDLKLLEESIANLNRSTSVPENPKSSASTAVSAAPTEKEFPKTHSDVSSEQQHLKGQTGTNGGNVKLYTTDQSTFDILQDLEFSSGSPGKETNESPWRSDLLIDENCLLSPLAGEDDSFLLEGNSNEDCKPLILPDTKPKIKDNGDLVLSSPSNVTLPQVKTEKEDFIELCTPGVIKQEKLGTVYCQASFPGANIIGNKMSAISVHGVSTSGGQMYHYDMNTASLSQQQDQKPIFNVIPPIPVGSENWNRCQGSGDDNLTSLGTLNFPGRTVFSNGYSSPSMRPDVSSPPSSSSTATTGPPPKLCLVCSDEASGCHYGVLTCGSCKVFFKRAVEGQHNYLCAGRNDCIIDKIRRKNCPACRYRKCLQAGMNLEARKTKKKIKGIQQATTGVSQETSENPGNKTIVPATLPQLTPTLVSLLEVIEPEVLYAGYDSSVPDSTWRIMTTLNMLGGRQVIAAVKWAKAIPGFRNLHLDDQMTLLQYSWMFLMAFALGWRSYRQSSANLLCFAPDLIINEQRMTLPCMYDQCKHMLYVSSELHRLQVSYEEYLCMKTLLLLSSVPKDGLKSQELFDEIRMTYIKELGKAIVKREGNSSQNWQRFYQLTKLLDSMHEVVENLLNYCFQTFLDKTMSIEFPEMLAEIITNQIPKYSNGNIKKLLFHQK
Cytochrome P450 3A4 (Homo sapiens), sequence (P08684 whole entry, looked up): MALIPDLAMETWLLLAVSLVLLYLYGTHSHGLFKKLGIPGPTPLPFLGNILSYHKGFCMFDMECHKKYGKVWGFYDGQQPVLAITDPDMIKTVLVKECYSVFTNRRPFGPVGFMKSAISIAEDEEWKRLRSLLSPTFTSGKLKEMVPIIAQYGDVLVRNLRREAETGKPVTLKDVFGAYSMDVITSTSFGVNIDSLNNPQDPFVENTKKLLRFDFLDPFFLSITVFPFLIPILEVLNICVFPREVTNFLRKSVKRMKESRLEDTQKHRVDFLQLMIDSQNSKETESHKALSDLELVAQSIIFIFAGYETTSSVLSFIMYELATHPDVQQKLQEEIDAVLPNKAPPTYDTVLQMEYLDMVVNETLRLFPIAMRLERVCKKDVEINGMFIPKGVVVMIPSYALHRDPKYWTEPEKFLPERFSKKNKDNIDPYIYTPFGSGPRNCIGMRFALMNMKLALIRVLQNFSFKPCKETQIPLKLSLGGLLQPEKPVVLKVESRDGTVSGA

Consider `O=C(c1csnn1)N1CCC2(CC1)CCN(c1cccc(-c3ccccc3)c1)CC2`, for which the Potency is > 11.4 µM (inactive) in [1] and > 46 µM (inactive) in experiment [5]. The values for the activity change, negative = inhibition in [2], in experiment [3] and in [8] were -21.7% (inactive), 22.2% (inactive) and -6.94% (inactive), respectively. Besides, the activity, negative = inhibition in [4] is -14.3% (inactive). For the same compound, the Potency result in experiment [6] and in [7] was “inactive” each time. The results for the max response in experiment [8] (setting [12]) and in [8] (setting [13]) were 9.03% and 3.45%, respectively. Further, the outcome in [9] was inactive.

For the compound `O=C(Nc1cccc(F)c1)N1CC2(CCN(C(=O)c3ccco3)CC2)C1`, the results for the Potency in [1] and in experiment [5] were > 11.4 µM (inactive) and > 46 µM (inactive), respectively. Moreover, the activity change, negative = inhibition in experiment [2] was -3.07% (inactive); in experiment [3], 4.39% (inactive); in experiment [8], 5.94% (inactive). For the same compound, the activity, negative = inhibition in [4] is 1.12% (inactive). The Potency entry in [6] and in experiment [7] was “inactive” each time. Further, the max response in [8] (setting [12]) was 1.85%; in experiment [8] (setting [13]), 13.6%. The result in experiment [9] was inactive.

As for `COC(=O)N1CCC[C@@]2(CCN(c3ccccc3)C2)C1`, the Potency is > 11.4 µM (inactive) in experiment [1] and > 46 µM (inactive) in [5]. The values for the activity change, negative = inhibition in experiment [2], in experiment [3] and in experiment [8] were -10.2% (inactive), -9.75% (inactive) and -12.5% (inactive), respectively. In addition, in experiment [4], the activity, negative = inhibition is 7.98% (inactive). Besides, the Potency entry in [6] and in [7] was “inactive” each time. Moreover, the max response in experiment [8] (setting [12]) is 14%; in [8] (setting [13]), -1.29%. The result in experiment [9] was inactive.

Take `O=C(c1csnn1)N1CCC[C@@]2(CCN(C(c3ccccc3)c3ccccc3)C2)C1`: the figures for the Potency in experiment [1] and in [5] were > 11.4 µM (inactive) and > 46 µM (inactive), respectively. Moreover, the activity change, negative = inhibition in [2] is 8.26% (inactive); in experiment [3] it was 29.4% (inactive); in experiment [8], -19.7% (inactive). For the same compound, the activity, negative = inhibition in experiment [4] is 26.4% (inactive). Moreover, the Potency entry in [6] and in experiment [7] was “inactive” in each case. For the same compound, the max response in [8] (setting [12]) is -5.14%; in experiment [8] (setting [13]), -20.5%. For the same compound, the outcome in experiment [9] was inactive.

As for `COc1ncc2nc(-c3ccccc3)c(=O)n(C[C@H]3CCCO3)c2n1`, the Potency is > 11.4 µM (inactive) in [1], > 9.22 µM (inactive) in experiment [10] and > 46 µM (inactive) in experiment [5]. Moreover, the figures for the activity change, negative = inhibition in experiment [2], in [3] and in experiment [8] were -19.2% (inactive), -13.8% (inactive) and 1.51% (inactive), respectively. Besides, the activity, negative = inhibition in experiment [4] was 0.632% (inactive). Further, the Potency entry in experiment [6], in experiment [7] and in experiment [11] was “inactive” in each case. For the same compound, the max response in experiment [8] (setting [12]) turned out to be 9.98%; in experiment [8] (setting [13]) it was 14.7%. Besides, the result in experiment [9] was inactive.

Regarding `COC(=O)N1CCC2(CCN(C(=O)Nc3cccc(C#N)c3)CC2)CC1`, the Potency in experiment [1] is > 11.4 µM (inactive); in experiment [5], > 46 µM (inactive). For the same compound, the results for the activity change, negative = inhibition in experiment [2], in experiment [3] and in experiment [8] were -20.7% (inactive), 4.12% (inactive) and -0.883% (inactive), respectively. In experiment [4], the activity, negative = inhibition is 7.14% (inactive). The Potency result in [6] and in experiment [7] was “inactive” in each case. Moreover, the max response in experiment [8] (setting [12]) was 12.6%; in experiment [8] (setting [13]), 14%. Moreover, in experiment [9], the result was inactive.

As for `CC(=O)N1CCC2(CC1)CN(c1cccc(-c3ccccc3)c1)C2`, the values for the Potency in experiment [1] and in experiment [5] were > 11.4 µM (inactive) and > 46 µM (inactive), respectively. Besides, the activity change, negative = inhibition in experiment [2] is -4.65% (inactive); in experiment [3] it was 16.1% (inactive); in [8], 6.04% (inactive). The activity, negative = inhibition in experiment [4] was 1.02% (inactive). Besides, the Potency result in experiment [6] and in [7] was “inactive” each time. The figures for the max response in experiment [8] (setting [12]) and in [8] (setting [13]) were 6.96% and 17.4%, respectively. The result in experiment [9] was inactive.
